# Source: the supplement of paper PMC9334596
# Values joined by “and” are separate entries in the source; they are usually repeats but may differ in a detail not shown here. Equal values may be shown once. Over roughly 5,300 compounds, “PER2::LUC luminescence relative to vehicle control” has its median near 0.96; the highest 2% begin near 1.3. This is one part of a sample in which the highest values are shown more often than they occur.
# Tested on: mPer2Luc MEF
# Experiment: PER2::LUC luminescence relative to vehicle control (fold of vehicle); higher = higher PER2::LUC reporter signal
# Settings: 10 µM
# Outline: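 The value is PER2::LUC luminescence expressed as fold of vehicle control. Mouse embryonic fibroblasts carrying the mPer2Luc reporter were seeded at ~3000 cells per well in 384-well plates and grown in DMEM with 10% FBS at 37 °C and 5% CO2. Compounds from commercial libraries were added at 10 μM 48 h after seeding, and luminescence was read with the ONE-Glo luciferase assay system 24 h and 30 h after treatment, followed by an alamarBlue viability assay.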
SMILES,PER2::LUC luminescence (time after treatment 24 h),PER2::LUC luminescence (time after treatment 30 h)
O=Nc1c(O)[nH]c2c(Cl)c(Cl)ccc12,1.05,1.07
FC(F)(F)COB(OCC(F)(F)F)OCC(F)(F)F,0.958,1
CC1(C)CCC[C@](C)([C@H]2CC[C@]3(C)[C@@H]2[C@H](O)C[C@@H]2[C@@]4(C)CC[C@H](O)C(C)(C)[C@@H]4CC[C@]23C)O1,1.02,1.02
Cc1nc(C#Cc2cccnc2)cs1,1.15,1.26
CON(Cc1ccc(F)cc1)C(=O)/C=C(\O)C(=O)O,0.942,0.968
O=C(CCCCCCCCCCCCC1CCCC1)Nc1ccc(S(=O)(=O)c2ccc(NC(=O)CCCCCCCCCCCCC3CCCC3)cc2)cc1,1.06,1.02
CCOC(=O)CCCCCCCCCCCN(C)C(=O)CO[C@H](C)[C@@H](C)OCC(=O)N(C)CCCCCCCCCCCC(=O)OCC,1.2,1.08
COc1ccc(C2C(=O)c3ccccc3C2=O)cc1,1.08,1.36
COC(=O)[C@@H]1OC(=O)C2OC23[C@@]1(C)CCC1[C@@]2(C)CCC(=O)C(C)(C)C2C[C@@H](OC(C)=O)[C@]13C (some centres not stated),0.9,0.921
C[C@@H]1CCNC(=O)c2cc3ccc(C(=O)Nc4nc5ccccc5n4CCCN(C)C)cc3n21,0.548,0.586
COc1cc(-c2ccc(=O)[nH]n2)ccc1OC(F)F,0.97,0.924
COc1ccc(-c2ccc3cc(C(=O)O)ccc3c2)cc1C12CC3CC(CC(C3)C1)C2,1.49,1.86
CC(C)c1noc(C2CCN(c3ncnc(Nc4ccc(S(C)(=O)=O)cc4F)c3[N+](=O)[O-])CC2)n1,0.972,0.789
C[C@@](N)(C(=O)O)c1ccc(C(=O)O)cc1,1.01,0.938
CN1CC(=O)N=C1NC(=O)Nc1cccc(Cl)c1,0.949,1.1
CC(=O)Oc1ccccc1C(=O)Nc1ncc([N+](=O)[O-])s1,0.826,1.16
CC1(C)C2CCC1(C(=O)O)C(=O)C2 (configuration not stated),0.998,0.954
O=c1cc(-c2cc(O)c(O)c(O)c2)oc2cc(O)cc(O)c12,0.957,0.941
COc1ccccc1C(=O)Nc1cc2c(cc1N1CCCCC1)n(C)c(=O)n2C,0.765,0.829

SMILES,PER2::LUC luminescence (time after treatment 24 h),PER2::LUC luminescence (time after treatment 30 h)
CNc1ncnc2c1ncn2[C@@H]1O[C@H](CO)[C@@H](O)[C@H]1O,0.974,1.04
NC(=O)c1cccc(-c2cccc(OC(=O)NC3CCCCC3)c2)c1,1.27,1.36
Cc1c(OCC(F)(F)F)ccnc1C[S@@+]([O-])c1nc2ccccc2[nH]1,1.68 and 1.14,1.73 and 1.12
COc1cc(C)c(/C=C/C(C)=C/C=C/C(C)=C/C(=O)O)c(C)c1C,1.82,2.04
O=c1cc(-c2ccccc2)oc2cccc(O)c12,1.25,1.42
O=C(CCc1ccc(O)cc1)c1c(O)cc(O)cc1OC1OC(CO)C(O)C(O)C1O (configuration not stated),1.02,0.948
CC(C)=CCC[C@](C)(O)[C@H]1CC[C@]2(C)[C@@H]1CC[C@@H]1[C@@]3(C)CCC(=O)C(C)(C)[C@@H]3CC[C@]12C,1.05,0.987
COc1cc(Nc2nc3c(s2)CCCC3c2ccc(F)cc2)ccc1-n1cnc(C)c1 (configuration not stated),1.05,1.02
COc1cc(C)c2c(=O)cc(-c3ccccc3)oc2c1,1.64,1.76
CC1NC(=O)NC1=O (configuration not stated),0.946,0.877
Nc1nc(Nc2ccc3c(c2)CCC(N2CCCC2)CC3)nn1-c1cc2c(nn1)-c1ccccc1CCC2 (configuration not stated),0.438,0.375
CCOCCOc1ccccc1C(N)=O,0.861,1.09
O=C1NC(=O)/C(=C\c2ccc3nccnc3c2)S1,1.2,1.23
C[C@@H]1O[C@@H](O[C@H]2[C@H](Oc3cc(O)c4c(=O)c(O)c(-c5ccc(O)cc5)oc4c3)O[C@H](CO)[C@@H](O)[C@@H]2O)[C@H](O)[C@H](O)[C@H]1O,1.24,0.968
CC12CCC3c4ccc(O)cc4CCC3C1CCC2O (configuration not stated),0.721,0.751
O=c1cc(-c2ccc(O)cc2)oc2ccc(O)cc12,1.72,1.87
Nc1ccc(NC(=O)c2ccc(C(F)(F)F)cc2)nc1,1.01,0.976
CC[C@H](CC[C@@H](C)[C@H]1CC[C@H]2[C@@H]3CC=C4C[C@@H](OC(C)=O)CC[C@]4(C)[C@H]3CC[C@]12C)C(C)C,1.04,1.02
CCC[C@@H]1C[C@@H](C(=O)N[C@@H]([C@H]2O[C@H](SC)[C@H](O)[C@@H](O)[C@H]2O)[C@@H](C)O)N(C)C1,0.932 and 0.965,0.909 and 0.803

SMILES,PER2::LUC luminescence (time after treatment 24 h),PER2::LUC luminescence (time after treatment 30 h)
CC[C@H]1CN(c2nc(N)c(C(N)=O)nc2Cl)CCN1C1CCN(Cc2ccc(Cl)cc2)CC1,0.96,1.01
COc1cc(N2CCOCC2)ccc1Nc1ncc(F)c(Nc2ccccc2NS(C)(=O)=O)n1,0.771,0.673
CC1(C)[C@@H](O)CC[C@]2(C)[C@H]3C(=O)C=C4[C@@H]5C[C@@](C)(C(=O)O)CC[C@]5(C)CC[C@@]4(C)[C@]3(C)CC[C@@H]12,1.22 and 0.966,1.5 and 0.907
COc1ccc2c(=O)c(-c3ccc(O)cc3)coc2c1,1.39,1.62
CC(C)NCC(O)COc1ccc(CC(N)=O)cc1 (configuration not stated),1.26,1.06
COc1ccc(-c2cc(=O)c3c(O)cc(O)cc3o2)cc1O,0.933,1.03
O=c1cc(-c2ccc(O)cc2)oc2cc(O)c([C@@H]3O[C@H](CO)[C@@H](O)[C@H](O)[C@H]3O)c(O)c12,0.972,0.983
CCCOc1ccc(C(=O)OCCN(CC)CC)cc1N,1.03,0.962
O=C(NCc1cccs1)c1cc2nc(-c3ccco3)cc(C(F)(F)Cl)n2n1,1.03,1.11
CC(=O)c1ccc2c(c1)C1C=CCC1C(c1cc3c(cc1Br)OCO3)N2 (configuration not stated),1.02,0.942
C=CCO/N=C1\c2ccccc2-c2nc(C#N)c(C#N)nc21,0.778,0.699
CC(C)C1=CC2=CC[C@@H]3[C@](C)(CCC[C@@]3(C)C(=O)O)[C@H]2CC1,1.34,1.15
CC1=C([C@@H]2C=C3[C@@H](CC[C@]4(C)[C@@H]([C@H](C)CCCC(C)C)CC[C@@H]34)n3c(=O)n(-c4ccccc4)c(=O)n32)C[C@@H](O)C[C@@H]1O,0.94,0.899
CC1(C)CC2C1CC[C@]1(CBr)CCC3C(CC(=O)O)C(=O)O[C@@]32C1 (some centres not stated),1.04,0.929
CCCCC/C=C\C[C@@H](O)/C=C/c1cccc(C[C@@H](O)CCCCO)n1,1.07,0.841
O=C(O)/C(=C\c1c(C(=O)O)[nH]c2cc(Cl)cc(Cl)c12)c1ccccc1,1.4,1.34
CC(C)NC[C@@H](O)COc1ccc(CC(N)=O)cc1,1.01,0.958
O=C(NCCO)c1ccc2c(c1)nc(Nc1cccc(Cl)c1)c1ccncc12,1.03,0.995
